The values that follow come from PubChem BioAssay (EPA / NIEHS).

Test [1] is described as follows: ATG_XTT_Cytotoxicity: Cytotoxicity Assessment in the Attagene TRANS-FACTORIAL HepG2 Assay (AID 2283584).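 On AC50: cells exposed to compound for 24 h before reading; active means loss of viability signal versus DMSO baseline.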 A digest of the protocol: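 Viability endpoint from XTT after 24 h chemical exposure of reporter-transfected human HepG2 liver cells; signal loss fitted relative to DMSO negative control.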
The nature of test [2]: TOX21_p53_BLA_p2_viability: Viability Assessment in the Tox21 HCT-116 p53 Agonism Beta-lactamase Assay, Phase 2 (AID 2283591).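 Further: compound exposure lasted 16 h at 37 °C; actives lower the ATP signal meaning cytotoxicity.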 A digest of the protocol:
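Cytotoxicity readout: CellTiter-Glo ATP luminescence, 30 min at room temperature, after the beta-lactamase read. Cells were HCT116 exposed 16 h at 37C to compounds pin-transferred at 217-fold dilution from DMSO stocks.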

Test [3] has as its target Cellular tumor antigen p53 (Homo sapiens) (UniProt P04637). The experiment in a line: TOX21_p53_BLA_p2_ratio: Tox21 HCT-116 p53 Agonism Beta-lactamase Assay, Ratio, Phase 2 (AID 2283592). Summed up: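 Gain-of-signal p53 agonism was scored from the beta-lactamase FRET ratio (460/530 nm, 405 nm excitation) in HCT116 cells treated 16 h at 37C, 5% CO2, with DMSO serving as negative control and baseline.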

The nature of test [4]: TOX21_p53_BLA_p3_viability: Viability Assessment in the Tox21 HCT-116 p53 Agonism Beta-lactamase Assay, Phase 3 (AID 2283593).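 Further: cells exposed to compound for 16 h before reading.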 A digest of the protocol:
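Cellular ATP was quantified by CellTiter-Glo luminescence, read after 30 min at room temperature. Beforehand, HCT116 cells (4000/well) received compound 5 h post-seeding, 217-fold diluted from DMSO, then incubated 16 h at 37C.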

In test [5] the target is Cellular tumor antigen p53 (Homo sapiens) (UniProt P04637). Kind of test: TOX21_p53_BLA_p3_ratio: Tox21 HCT-116 p53 Agonism Beta-lactamase Assay, Ratio, Phase 3 (AID 2283596). Summed up: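 HCT116 p53-bla cells (4000/well) given compound in DMSO (217-fold dilution) after 5 h, incubated 16 h at 37C. CCF4-AM substrate 2 h at room temperature; 460/530 nm emission ratio, gain fitted against DMSO.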

Test [6] can be described thus: TOX21_p53_BLA_p4_viability: Viability Assessment in the Tox21 HCT-116 p53 Agonism Beta-lactamase Assay, Phase 4 (AID 2283597).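 Further: hits lower the luminescence signal meaning cytotoxicity.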 A digest of the protocol:
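Following a 16 h exposure at 37C, the treated HCT116 wells were first read for the FRET ratio. They were then lysed with CellTiter-Glo, and ATP luminescence was recorded after 30 min at room temperature.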

In test [7] the target is Cellular tumor antigen p53 (Homo sapiens) (UniProt P04637). Kind of test: TOX21_p53_BLA_p5_ratio: Tox21 HCT-116 p53 Agonism Beta-lactamase Assay, Ratio, Phase 5 (AID 2283599). A digest of the protocol: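 Beta-lactamase reporter ratio (blue 460 nm over green 530 nm, 405 nm excitation) after 2 h CCF4-AM loading, in HCT-116 cells exposed 16 h at 37 C to compounds pinned at 217-fold dilution. Increases relative to DMSO baseline scored.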

Test [8] can be described thus: TOX21_p53_BLA_p5_viability: Viability Assessment in the Tox21 HCT-116 p53 Agonism Beta-lactamase Assay, Phase 5 (AID 2283600). Summed up: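 After the 460/530 nm beta-lactamase measurement, the wells received an ATP-detection luciferase reagent; signal was read 30 min later at RT. Compound treatment lasted 16 h on cells pre-incubated 5 h post-seeding.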
The test system of test [9] is Thyroperoxidase (TPO), gene 54314. The experiment in a line: CCTE_Simmons_AUR_rTPO: CCTE's Amplex UltraRed Assay for Thyroperoxidase (TPO) Inhibition, Simmons Lab (AID 2283662).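 On AC50: potency for loss of signal meaning inhibition of peroxidase activity.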 A digest of the protocol: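 Endpoint is decreased Amplex UltraRed fluorescence after a 30-min, 37C reaction of rat thyroid microsomes with 300 uM H2O2. Eight test concentrations (5 nM–87.5 uM final) in 0.5% DMSO, three biological replicates each.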

The nature of test [10]: CCTE_Simmons_CellTiterGLO_HEK293T: Viability Assessment in CCTE's Assays for Thyroperoxidase (TPO) Inhibition, Simmons Lab (AID 2283665).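 On AC50: cells exposed to compound for 24 h before readout; actives reduce ATP signal below DMSO vehicle meaning cytotoxicity.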 Summed up: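 HEK293T, 10 000 cells/well, DMEM + 1% FBS; 8-pt titration 5 nM–87.5 uM [final], 0.5% DMSO; 24 hr, 37C, 5% CO2; CellTiter-Glo luminescence; n=3 biological replicates.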
(Cellular ATP, detected with luciferase, serves as a proxy for viable cell number.)

The target of test [11] is Luciferin 4-monooxygenase (Photinus pyralis) (UniProt P08659). Kind of test: CCTE_Simmons_QuantiLum_inhib_2: CCTE's Firefly Luciferase Inhibition Assay, Simmons Lab (AID 2283767).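 On AC50: potency for inhibitors that lower luciferase luminescence relative to DMSO.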 Summed up: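 Luminescence loss relative to DMSO vehicle defines inhibition; detection reagent containing 150 uM D-luciferin and 147 uM dATP (final, pH 7.8) is injected immediately before each read. Enzyme is preincubated with an 8-point titration (5 nM–87.5 uM final) for 30 min at 37C.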

A short description of test [12]: STM_H9_OrnCyssISnorm_ratio: Stemina devTOX quickPredict H9 human embryonic stem cell (hESC)-based Assay for Ornithine (ORN):Cystine (CYSS) Ratio (AID 2283714). A digest of the protocol: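 Steps: H9 hESCs in pluripotent state dosed 72h, medium plus compound renewed every 24h; conditioned medium from the final 24h deproteinized in 40% acetonitrile; ORN and CYSS quantified by UPLC-HRMS with C13 spike-ins; ratio relative to vehicle.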

Test [13] concerns the target Cellular tumor antigen p53 (Homo sapiens) (UniProt P04637). The experiment in a line: TOX21_p53_BLA_p4_ratio: Tox21 HCT-116 p53 Agonism Beta-lactamase Assay, Ratio, Phase 4 (AID 2283601). Summed up:
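Signal is the blue/green (460nm/530nm) ratio of cleaved versus uncleaved CCF4-AM substrate, read after 2 h substrate loading. Cells were HCT116 carrying the p53-responsive beta-lactamase reporter, dosed 16 h at 37C, 5% CO2; CellTiter-Glo measured in parallel.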

Several values for one entry are separate records, joined by “and”; a condition that tells them apart may be missing. Equal entries are not always repeated. Inconclusive results are not listed. Some compounds were tested as several samples or in several runs, with calls that do not always agree. Activity calls are given as the source filed them. How the source made its calls: active means hit-call score of the fitted dose curve at least 0.9, where 1 is the maximum; inconclusive means response in the unintended direction; inactive means score below 0.9.

Cellular tumor antigen p53 (Homo sapiens), sequence (P04637 whole entry, looked up): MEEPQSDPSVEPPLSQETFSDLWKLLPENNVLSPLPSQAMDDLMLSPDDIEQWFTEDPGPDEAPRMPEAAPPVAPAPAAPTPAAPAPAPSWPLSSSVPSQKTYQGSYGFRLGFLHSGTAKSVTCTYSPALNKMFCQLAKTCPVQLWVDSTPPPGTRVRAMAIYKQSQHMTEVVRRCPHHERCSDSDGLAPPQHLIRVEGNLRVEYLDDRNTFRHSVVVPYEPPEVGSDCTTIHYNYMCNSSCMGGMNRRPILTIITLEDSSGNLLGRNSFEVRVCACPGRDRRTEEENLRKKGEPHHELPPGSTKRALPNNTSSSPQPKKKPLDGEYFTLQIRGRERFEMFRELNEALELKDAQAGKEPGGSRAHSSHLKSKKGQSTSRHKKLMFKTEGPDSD
Luciferin 4-monooxygenase (Photinus pyralis), sequence (P08659 whole entry, looked up): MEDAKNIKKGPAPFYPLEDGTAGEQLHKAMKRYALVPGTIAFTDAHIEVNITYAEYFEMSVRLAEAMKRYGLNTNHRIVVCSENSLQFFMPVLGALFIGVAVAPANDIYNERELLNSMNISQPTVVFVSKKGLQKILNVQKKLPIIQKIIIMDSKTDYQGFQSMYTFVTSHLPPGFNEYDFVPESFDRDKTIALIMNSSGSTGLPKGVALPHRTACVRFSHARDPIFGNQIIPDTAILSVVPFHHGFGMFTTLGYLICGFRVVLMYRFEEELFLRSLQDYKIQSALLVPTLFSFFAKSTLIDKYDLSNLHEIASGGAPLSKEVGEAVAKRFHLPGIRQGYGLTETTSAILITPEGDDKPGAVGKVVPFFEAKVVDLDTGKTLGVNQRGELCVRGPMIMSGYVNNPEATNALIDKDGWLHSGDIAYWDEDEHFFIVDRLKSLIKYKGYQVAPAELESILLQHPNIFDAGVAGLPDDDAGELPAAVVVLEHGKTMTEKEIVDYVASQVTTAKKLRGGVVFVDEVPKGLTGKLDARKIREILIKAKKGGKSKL

For `CCCCCC/C=C/CCCCCCCC(=O)O`, the compound was called inactive in test [1], in test [2], in test [3], in test [4], in test [5] and in test [6]. Also, the result in [7] and in test [8] was inactive.
Regarding `Brc1nc2ccccc2s1`, the result in test [1], in test [2], in test [3], in test [4], in test [5] and in [6] was inactive. Moreover, the result in test [7] and in test [8] was inactive.
Consider `CCCC(=O)OCC(COC(=O)CCC)OC(=O)CCC`, for which, in test [1], the compound was called inactive.
Take `Cc1ccc(O)c(-n2nc3ccccc3n2)c1`: the call in [1], in [2], in [3], in test [4], in [5] and in test [6] was inactive. Further, the result in test [7], in [8] and in [9] was inactive. Moreover, the AC50 (usually the concentration giving half of the maximal activity seen) was 21 µM (active) in test [10] and 1.54 µM (active) in [11].
Turning to `Nc1cccnc1N`, the outcome in [1] was inactive.
`CCCCCCCC/C=C\CCCCCCCC(=O)N(C)CC(=O)O`: the AC50 in [1] is 128 µM (active); in test [2], 37.1 µM (active); in test [3], 51.5 µM (active); in test [4] it was 45.1 µM (active); in [5] it was 81.1 µM (active); in [6], 83.3 µM (active). Further, the AC50 in [7] was 79.6 µM (active); in test [8], 43.7 µM (active); in [9], 16.4 µM (active); in [10], 24.4 µM (active). Further, in [11], the outcome was inactive.
With `CCN=c1cc2oc3cc(NCC)c(C)cc3c(-c3ccccc3C(=O)OCC)c-2cc1C`, the AC50 in [1] was 32 µM (active); in test [2], 38.3 µM (active) and 45.9 µM (active); in test [3], 16 µM (active) and 6.62 µM (active); in test [4], 59.6 µM (active) and 36.8 µM (active); in test [5], 17.8 µM (active) and 31.3 µM (active); in test [6], 67.5 µM (active) and 58.2 µM (active). For the same compound, the AC50 was 21.9 µM (active) and 32 µM (active) in test [7]; 60.8 µM (active) and 63.2 µM (active) in test [8]; 0.0769 µM (active) in [12].
Take `O=C1C=CC(=O)N1c1ccc(Cc2ccc(N3C(=O)C=CC3=O)cc2)cc1`: the half-maximal activity concentration (AC50) in [1] was 157 µM (active); in [2], 71 µM (active); in [3], 29.1 µM (active); in [6], 75.2 µM (active); in test [7] it was 74.4 µM (active); in test [8] it was 86.3 µM (active). Further, the call in test [4] and in test [5] was inactive.
Take `CC1=CCC(=O)O1`: in [1], the call was inactive.
Consider `O=C(Cl)c1ccc(Cl)cc1Cl`, for which the result in test [1] was inactive.
In the case of `CC(C)(C)C(=O)C1C(=O)c2ccccc2C1=O`, the compound was classed as inactive in test [1], in [2], in test [3], in test [4], in test [6] and in [7]. Further, the outcome in test [8] was inactive. Further, the half-maximal activity concentration (AC50) was 62 µM (active) in test [4]; 42.7 µM (active) and 35.6 µM (active) in test [5]; 67.3 µM (active) in test [7].
Regarding `CC(C)OC=O`, the compound was called inactive in [1], in [2], in test [3], in [4], in test [5] and in test [6]. The outcome in test [7], in test [8], in test [9], in [10] and in test [11] was inactive.
Consider `CC(=O)C=O`, for which the compound was classed as inactive in [1].
The same measure, in the same setting: the same measure for `N#CCCOCCC#N`: “inactive”; for `CC(C)(C)c1cc(CCC(=O)NCCCCCCNC(=O)CCc2cc(C(C)(C)C)c(O)c(C(C)(C)C)c2)cc(C(C)(C)C)c1O`: “inactive”.
Take `Brc1ccccn1`: the outcome in [1] was inactive.
The same measure, in the same setting: the same measure for `CCOCN(C(=O)CS(=O)(=O)O)c1c(C)cccc1CC`: “inactive”; for `CC(=O)c1ccccc1N`: “inactive”.
On the same count and under the same terms, the result for `CCCCCCCCCCCC(=O)Cl` reads “inactive”; that for `COc1ccccc1C=O`, “inactive”; that for `CCOC(C=C(C)CCC=C(C)C)OCC`, “inactive”.
Same read-out and setting: the result for `N#Cc1ccccc1O` reads “inactive”.
With `CC(C)CC=C(C=O)c1ccccc1`, the compound was called inactive in test [2], in test [4], in test [5] and in [6].
On to `CCCCOC(=O)[C@H](C)O`, for which the outcome in test [3], in [5], in test [7] and in test [8] was inactive.
In the case of `CN(N=O)C(=O)N[C@@H]1[C@@H](O)[C@H](O)[C@@H](CO)O[C@@H]1O`, the compound was classed as inactive in test [2], in test [3], in [4], in test [5], in test [6] and in test [7]. Also, the call in [8] and in [13] was inactive.
As for `CCC(=O)OC(C)c1ccccc1` (stereo not given), the result in test [1], in test [2], in [3], in test [5], in test [7] and in test [8] was inactive.
As to `OCC1CCCO1` (stereo not given), the compound was called inactive in test [2], in test [3], in test [4], in test [6], in [7] and in test [8].
Regarding `CCC/C=C/CO`, the outcome in test [1], in test [2], in test [3], in test [5], in test [7] and in [8] was inactive.
Regarding `CCOC(=O)CCC(C)=O`, the compound was classed as inactive in test [2], in test [3], in [5], in [7] and in test [8].
`CC(C)Nc1ccc(NC(C)C)c2c1C(=O)c1ccccc1C2=O`: the result in [3], in test [5], in [7] and in test [8] was inactive.
As for `CC(=O)CCC(C)C`, the call in test [2], in test [3], in [4], in test [5], in [6] and in test [7] was inactive. Moreover, the outcome in test [8] was inactive.
As for `Cc1ccc([N+](=O)[O-])c(C)c1`, the compound was called inactive in [1], in test [2], in test [3], in [4], in [5] and in test [7]. Besides, the outcome in test [8] was inactive.
`CSc1ccc(Cl)cc1`: the result in [2], in test [3], in test [4], in [5], in test [6] and in test [7] was inactive. The compound was classed as inactive in [8].
Regarding `O=c1cccc[nH]1`, the call in [1], in test [9], in test [10] and in [11] was inactive.
Take `CC(C)CCCC(C)CCO` (stereo not given): the result in test [1], in test [2], in test [3], in test [4], in test [7] and in [8] was inactive. Moreover, in [13], the result was inactive.
